Assay results taken from PubChem BioAssay (NCI).
The panel holds about 79,000 compounds, 15% with a hit somewhere; the sample as a whole holds those more often. Active and inactive are the calls of the source. Cut-off read from the data, not from the text of the source: active = growth inhibition above about 70%; inactive = the rest.

Key:
[1] = NCI Yeast Anticancer Drug Screen. Data for the mec2-1 strain (AID 157); details: S. cerevisiae mec2-1 strain, stronger effect = higher value
Method in brief: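 Readout is yeast growth inhibition, normalised to vehicle-treated controls, in the mec2-1 strain exposed to compound.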

[2] = NCI Yeast Anticancer Drug Screen. Data for the rad14 strain (AID 159);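 note: 0% = growth of vehicle-treated control cultures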; details: S. cerevisiae rad14 strain growth inhibition, stronger effect = higher value
Method in brief: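 DNA repair-defective yeast, compound-exposed; % growth inhibition derived by comparison with vehicle-treated controls.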

[3] = NCI Yeast Anticancer Drug Screen. Data for the sgs1 mgt1 strain (AID 161);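 note: 0% = growth of cultures given vehicle only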; details: S. cerevisiae sgs1 mgt1 strain, stronger effect = higher value
Method in brief: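 Growth of a repair-deficient yeast mutant was monitored after compound treatment and expressed as inhibition relative to vehicle-treated cultures.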

[4] = NCI Yeast Anticancer Drug Screen. Data for the CLN2oe strain (AID 163);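 note: 0% = growth of vehicle-only control cultures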; details: S. cerevisiae CLN2oe strain, stronger effect = higher value
Method in brief: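 Values reflect how much compound exposure reduced yeast growth, referenced to vehicle-exposed cells. Assay organism is a strain with a defined genetic change affecting cell-cycle control.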

[5] = NCI Yeast Anticancer Drug Screen. Data for the cln2 rad14 strain (AID 165);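 note: 0% = growth equal to vehicle treated cultures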; details: S. cerevisiae cln2 rad14 strain, stronger effect = higher value
Method in brief: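 Relative to vehicle controls, growth inhibition of compound-treated cln2 rad14 yeast was recorded.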

[6] = NCI Yeast Anticancer Drug Screen. Data for the bub3 strain (AID 167); details: S. cerevisiae bub3 mutant strain, stronger effect = higher value
Method in brief: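 In this screen, a yeast mutant lacking normal mitotic checkpoint function is challenged with compound. Relative growth versus vehicle gives the inhibition value.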

[7] = NCI Yeast Anticancer Drug Screen. Data for the wt2 strain (AID 169);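 note: 0% = growth of vehicle-treated yeast cultures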; details: S. cerevisiae wt2 strain growth inhibition, stronger effect = higher value
Method in brief: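 Values express reduction in yeast growth under compound treatment, referenced to vehicle-treated cells.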

[8] = NCI Yeast Anticancer Drug Screen. Data for the mlh1 strain (AID 171);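 note: 0% = growth of vehicle-treated control cultures of the same strain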; details: S. cerevisiae mlh1 strain growth inhibition, stronger effect = higher value
Method in brief: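 Steps: expose the defined-mutant yeast strain to compound; expose a parallel culture to vehicle; measure growth; express compound effect as inhibition relative to the vehicle culture.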

[9] = NCI Yeast Anticancer Drug Screen. Data for the sgs1 strain (AID 173);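 note: 0% = growth of vehicle-only control cultures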; details: S. cerevisiae sgs1 mutant, stronger effect = higher value
Method in brief: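 Treat defined-mutant yeast with compound; measure growth; calculate inhibition relative to vehicle-treated cells.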

[10] = NCI Yeast Anticancer Drug Screen. Data for the mlh1 rad18 strain (AID 175); details: S. cerevisiae mlh1 rad18 strain growth inhibition, stronger effect = higher value
Method in brief: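 Test agents were incubated with a yeast strain of defined genotype (DNA damage repair defect). Inhibition of growth was derived by comparison with vehicle-exposed cultures.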

[11] = NCI Yeast Anticancer Drug Screen. Data for the rad18 strain (AID 177); details: S. cerevisiae rad18 mutant growth inhibition, stronger effect = higher value
Method in brief: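 A genetically defined yeast mutant impaired in DNA damage repair was treated with test compounds, then its growth was measured against cultures receiving vehicle alone.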

[12] = NCI Yeast Anticancer Drug Screen. Data for the rad52 strain (AID 147);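 note: 0% = growth of vehicle-treated control cultures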; details: S. cerevisiae rad52 mutant growth inhibition, stronger effect = higher value
Method in brief: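 Screen used a yeast mutant impaired in DNA repair. After compound exposure, growth was measured. Values reflect inhibition compared with vehicle-treated cells.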

[13] = NCI Yeast Anticancer Drug Screen. Data for the wt1 strain (AID 149);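 note: 0% = growth of vehicle-treated wt1 cultures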; details: S. cerevisiae wt1 strain (SPY 50644) growth inhibition, stronger effect = higher value
Method in brief: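 wt1 strain grown with compound or vehicle; inhibition taken from the growth difference.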

[14] = NCI Yeast Anticancer Drug Screen. Data for the rad50EPP+ strain (AID 151);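 note: 0% = growth of vehicle-treated control cultures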; details: S. cerevisiae rad50 mutant strain, stronger effect = higher value
Method in brief: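 Exposing the rad50EPP+ strain to each compound, growth was compared with vehicle-only cultures to give inhibition.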

[15] = NCI Yeast Anticancer Drug Screen. Data for the mgt1 strain (AID 153); details: S. cerevisiae mgt1 mutant growth inhibition, stronger effect = higher value
Method in brief: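 Genetically defined yeast (mgt1) treated with compound; inhibition of growth expressed against vehicle-treated controls.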

[16] = NCI Yeast Anticancer Drug Screen. Data for the rad50 strain (AID 155);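 note: 0% = growth of vehicle-only cultures of the same strain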; details: S. cerevisiae rad50 strain growth inhibition, stronger effect = higher value
Method in brief: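 DNA repair mutant yeast, compound exposure, growth read-out; inhibition is taken relative to vehicle.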

[17] = at 5.0 µM (retest, dose inferred, filed as 0.5)
[18] = at 50.0 µM (retest, dose inferred, filed as 5.0)

Measured: growth inhibition

CC1=C(SCCO)C(=O)c2ccccc2C1=O
active: [1]; [18] 80% | [1]; at 50.0 µM 73.3% | [3]; [18] 72% | [3]; at 50.0 µM 81.5% | [6]; [18] 77% | [6]; at 50.0 µM 81.2% | [10]; at 50.0 µM 81.1%
inactive: [1]; [17] -22% | [1]; at 11.0 µM 0% | [1]; at 33.0 µM 13% | [1]; at 100.0 µM 11% | [2]; at 1.2 µM 2% | [2]; at 3.7 µM 3% | [2]; at 11.0 µM 8% | [2]; at 33.0 µM 17% | [2]; at 100.0 µM 20% | [3]; [17] -37% | [4]; at 1.2 µM 0% | [4]; at 3.7 µM -5% | [4]; at 11.0 µM -2% | [4]; at 33.0 µM 12% | [4]; at 100.0 µM 14% | [5]; [17] -16% | [5]; [18] 27% | [5]; at 50.0 µM 67.2% | [6]; at 1.2 µM -4% | [6]; at 3.7 µM -1% | [6]; [17] -19% | [6]; at 11.0 µM 5% | [6]; at 33.0 µM 29% | [6]; at 100.0 µM 29% | [7]; at 1.2 µM -2% | [7]; at 3.7 µM 0% | [7]; at 11.0 µM 3% | [7]; at 33.0 µM 18% | [7]; at 100.0 µM 17% | [8]; at 1.2 µM 0% | [8]; at 3.7 µM -2% | [8]; at 11.0 µM 7% | [8]; at 33.0 µM 8% | [8]; at 100.0 µM 5% | [9]; at 1.2 µM -2% | [9]; at 3.7 µM -2% | [9]; at 11.0 µM 7% | [9]; at 33.0 µM 40% | [9]; at 100.0 µM 35% | [10]; [17] -29% | [10]; [18] 62% | [11]; at 1.2 µM -12% | [11]; at 3.7 µM -10% | [11]; at 11.0 µM -3% | [11]; at 33.0 µM 33% | [11]; at 100.0 µM 51%

COc1ccccc1N=NC(C(=O)c1ccccc1)C(=O)c1ccccc1
active: [12]; at 33.0 µM 97% | [12]; at 100.0 µM 97% | [13]; at 33.0 µM 96% | [13]; at 100.0 µM 96% | [15]; at 33.0 µM 96% | [15]; at 100.0 µM 98% | [16]; at 33.0 µM 96% | [16]; [18] 96% | [16]; at 50.0 µM 93.4% | [16]; at 100.0 µM 96% | [1]; at 33.0 µM 91% | [1]; [18] 96% | [1]; at 50.0 µM 94.5% | [1]; at 100.0 µM 97% | [2]; at 33.0 µM 98% | [2]; at 100.0 µM 97% | [3]; [18] 95% | [3]; at 50.0 µM 93.7% | [4]; at 33.0 µM 94% | [4]; at 100.0 µM 97% | [5]; [18] 95% | [5]; at 50.0 µM 88.8% | [6]; at 33.0 µM 95% | [6]; [18] 97% | [6]; at 50.0 µM 92.5% | [6]; at 100.0 µM 97% | [7]; at 33.0 µM 92% | [7]; at 100.0 µM 97% | [8]; at 33.0 µM 94% | [8]; at 100.0 µM 96% | [9]; at 33.0 µM 96% | [9]; at 100.0 µM 96% | [10]; [18] 97% | [10]; at 50.0 µM 92.5%
inactive: [12]; at 1.2 µM 3% | [12]; at 3.7 µM 22% | [12]; at 11.0 µM 16% | [13]; at 1.2 µM 6% | [13]; at 3.7 µM 3% | [13]; at 11.0 µM 13% | [14]; at 1.2 µM -47% | [14]; at 3.7 µM -21% | [14]; at 11.0 µM 1% | [14]; at 33.0 µM 17% | [14]; at 100.0 µM 62% | [15]; at 1.2 µM -29% | [15]; at 3.7 µM -24% | [15]; at 11.0 µM 4% | [16]; at 1.2 µM -50% | [16]; at 3.7 µM -50% | [16]; [17] 34% | [16]; at 11.0 µM -16% | [1]; at 1.2 µM -57% | [1]; at 3.7 µM -31% | [1]; [17] -3% | [1]; at 11.0 µM -25% | [2]; at 1.2 µM -33% | [2]; at 3.7 µM -29% | [2]; at 11.0 µM -14% | [3]; [17] 22% | [4]; at 1.2 µM 16% | [4]; at 3.7 µM -5% | [4]; at 11.0 µM -4% | [5]; [17] 10% | [6]; at 1.2 µM 4% | [6]; at 3.7 µM -17% | [6]; [17] 5% | [6]; at 11.0 µM 17% | [7]; at 1.2 µM -10% | [7]; at 3.7 µM 5% | [7]; at 11.0 µM -6% | [8]; at 1.2 µM -25% | [8]; at 3.7 µM -27% | [8]; at 11.0 µM -1% | [9]; at 1.2 µM -37% | [9]; at 3.7 µM -6% | [9]; at 11.0 µM -4% | [10]; [17] -7%

CN(C)c1ccc(Sc2ccc3nc(N)nc(N)c3c2)cc1
active: [1]; [18] 80% | [1]; at 50.0 µM 89.3%
inactive: [12]; at 1.2 µM 9% | [12]; at 3.7 µM 28% | [12]; at 11.0 µM 31% | [12]; at 33.0 µM 27% | [12]; at 100.0 µM 51% | [13]; at 1.2 µM 15% | [13]; at 3.7 µM 12% | [13]; at 11.0 µM 10% | [13]; at 33.0 µM -7% | [13]; at 100.0 µM -5% | [14]; at 1.2 µM 15% | [14]; at 3.7 µM 30% | [14]; at 11.0 µM 24% | [14]; at 33.0 µM 30% | [14]; at 100.0 µM 28% | [15]; at 1.2 µM -5% | [15]; at 3.7 µM 2% | [15]; at 11.0 µM -4% | [15]; at 33.0 µM -11% | [15]; at 100.0 µM 7% | [16]; at 1.2 µM -18% | [16]; at 3.7 µM 7% | [16]; [17] 41% | [16]; at 11.0 µM 8% | [16]; at 33.0 µM 5% | [16]; [18] 41% | [16]; at 50.0 µM 60% | [16]; at 100.0 µM 40% | [1]; at 1.2 µM -28% | [1]; at 3.7 µM -28% | [1]; [17] 28% | [1]; at 11.0 µM -4% | [1]; at 33.0 µM 13% | [1]; at 100.0 µM 55% | [2]; at 1.2 µM -15% | [2]; at 3.7 µM -4% | [2]; at 11.0 µM -9% | [2]; at 33.0 µM -14% | [2]; at 100.0 µM 5% | [3]; [17] 29% | [3]; [18] 67% | [3]; at 50.0 µM 60% | [4]; at 1.2 µM 17% | [4]; at 3.7 µM 8% | [4]; at 11.0 µM 17% | [4]; at 33.0 µM -11% | [4]; at 100.0 µM 18% | [5]; [17] 24% | [5]; [18] 6% | [5]; at 50.0 µM 25.4% | [6]; at 1.2 µM -17% | [6]; at 3.7 µM -11% | [6]; [17] 27% | [6]; at 11.0 µM -20% | [6]; at 33.0 µM -17% | [6]; [18] 43% | [6]; at 50.0 µM 21.9% | [6]; at 100.0 µM -9% | [7]; at 1.2 µM -4% | [7]; at 3.7 µM -1% | [7]; at 11.0 µM 9% | [7]; at 33.0 µM 7% | [7]; at 100.0 µM 1% | [8]; at 1.2 µM -4% | [8]; at 3.7 µM -8% | [8]; at 11.0 µM -16% | [8]; at 33.0 µM -9% | [8]; at 100.0 µM 18% | [9]; at 1.2 µM 14% | [9]; at 3.7 µM 21% | [9]; at 11.0 µM 24% | [9]; at 33.0 µM 17% | [9]; at 100.0 µM 18% | [10]; [17] 34% | [10]; [18] 34% | [10]; at 50.0 µM 51.8% | [11]; at 1.2 µM 3% | [11]; at 3.7 µM -17% | [11]; at 11.0 µM -12% | [11]; at 33.0 µM -17% | [11]; at 100.0 µM 11%
